Compound activity (PubChem BioAssay)
Rows were chosen to be rich in hits. Some 1.8% of all compounds tested hit in one or more screens of this group.
ABCB6 inh 2 = human ABCB6 transporter inhibition. Q9NP58. K562-ABCB6 porphyrin accumulation, flow cytometry, 1 h; active compounds read low. fluorescence ratio to DMSO, % at 10 µM. actives 0.19% (n = 360,000);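 active = fluorescence ratio to DMSO below 75%, the collection mean minus 3 SD; inconclusive = too few cells collected in the well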;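 note: signal is porphyrin accumulated inside mitochondria; 100% equals median channel fluorescence of DMSO control wells; lower ratio means ABCB6 inhibition with less porphyrin fluorescence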
Target sequence (Q9NP58 whole entry, looked up): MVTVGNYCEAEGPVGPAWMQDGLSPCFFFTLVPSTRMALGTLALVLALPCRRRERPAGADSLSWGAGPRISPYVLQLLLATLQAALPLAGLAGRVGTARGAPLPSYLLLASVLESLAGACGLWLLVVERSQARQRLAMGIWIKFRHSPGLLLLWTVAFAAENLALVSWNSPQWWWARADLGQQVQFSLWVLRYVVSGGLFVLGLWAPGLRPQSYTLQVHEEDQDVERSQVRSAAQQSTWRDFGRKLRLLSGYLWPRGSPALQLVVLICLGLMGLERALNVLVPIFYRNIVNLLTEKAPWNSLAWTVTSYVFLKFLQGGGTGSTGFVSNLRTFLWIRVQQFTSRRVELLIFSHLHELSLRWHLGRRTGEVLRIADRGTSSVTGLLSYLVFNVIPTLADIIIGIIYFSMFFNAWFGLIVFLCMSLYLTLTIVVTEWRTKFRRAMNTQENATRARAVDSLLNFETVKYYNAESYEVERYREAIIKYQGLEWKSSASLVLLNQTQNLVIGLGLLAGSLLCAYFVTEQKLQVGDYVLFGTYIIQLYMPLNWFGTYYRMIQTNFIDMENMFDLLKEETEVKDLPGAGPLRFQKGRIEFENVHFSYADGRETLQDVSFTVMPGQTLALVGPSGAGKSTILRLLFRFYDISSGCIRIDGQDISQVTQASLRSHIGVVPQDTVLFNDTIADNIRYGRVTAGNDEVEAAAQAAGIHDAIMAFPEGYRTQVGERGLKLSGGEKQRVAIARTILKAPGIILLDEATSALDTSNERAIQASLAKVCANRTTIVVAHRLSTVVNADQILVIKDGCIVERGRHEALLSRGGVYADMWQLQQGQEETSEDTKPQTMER
Granule exo inh = lytic granule exocytosis inhibition; inhibition, % at 10 µM; TALL-104 LAMP-1 surface exposure, flow cytometry; cells stimulated with thapsigargin and PMA; AID 651702; actives 0.66% (n = 360,000);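 active = inhibition above about 55%, limit read from the data; inconclusive = no clear call, values can overlap the other calls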
Myeloid diff 2 = myeloid differentiation induction; ER-HoxA9 myeloid progenitors, lysozyme-GFP differentiation, flow cytometry; calls only at 10 µM; actives 1% (n = 360,000); AID 624256;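 active = normalized GFP-positive differentiation at or above the plate's own cutoff, the solvent-only control mean plus 3 SD; inconclusive = no clear call, values can overlap the other calls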;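 note: cells exposed to compound for four days before flow analysis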
Numbers without * were called inactive; i = inactive; ? = inconclusive; · = no result given; + = active, no number.

SMILES	ABCB6 inh 2	Granule exo inh	Myeloid diff 2
CCc1cccc(CC)c1NC(=O)c1cccc(NC(=O)c2ccccc2)c1	96	-5	+
COC(=O)c1ccn(CC(=O)NC2CCCCC2)n1	103	3	+
C/C(CC(=O)Nc1ccc2c(c1)OCCO2)=N\NC(=O)COc1cccc(C)c1	96	1	+
Cc1cc(-c2ccco2)c(C#N)c2nc3ccccc3n12	103	-9	+
Cc1sc2nc(COC(=O)c3ccc(N4CCCC4)c([N+](=O)[O-])c3)[nH]c(=O)c2c1C	137	5	+
Cc1csc(NC(=O)CCC(=O)N(CC(=O)NC2CCCC2)Cc2ccccc2)n1	102	-1	·
COc1cc(OC)cc(OCC(O)Cn2ccnc2)c1 (centres undefined)	100	-1	i
N#Cc1ccc(C(=O)Nc2cc(S(=O)(=O)N3CCCC3)ccc2OCC(F)(F)F)cc1	99	-5	i
Cc1sc2nc(C3CC3)nc(SCC(=O)N3c4ccccc4CC3C)c2c1C (centres undefined)	93	?	+
Cc1ccc(C(C)C)c(OCC(=O)Nc2ccc(N3CCOCC3)cc2N2CCOCC2)c1	98	3	i
CCOC(=O)c1cc2c(c(-c3ccccc3)n1)[C@H](CCO)N(S(=O)(=O)C(C)(C)C)C2	102	-4	i
Cc1cccc(-n2ncc3c(NCc4ccccc4)ncnc32)c1	99	-2	+
CC(CCc1ccccc1)NC(=O)CCNS(=O)(=O)c1ccccc1 (centres undefined)	98	8	i
O=C1c2ccccc2N[C@@H]2C=CC[C@@H]2N1O	94	0	i
Cc1ccc(NC(=O)CCOc2ccccc2C)cc1F	100	-2	i
O=C(Nc1nc(-c2cccs2)cs1)c1cccc(S(=O)(=O)N2CCCCCC2)c1	84	1	+
C=Cc1ccc(CN2CCCN(Cc3ccc(F)cc3)S2(=O)=O)cc1	92	-6	i
Cn1nc(C(=O)OCC(=O)Nc2ccccc2[N+](=O)[O-])c2ccccc2c1=O	97	-3	i
O=C(NCCCn1ccnc1)c1ccc(S(=O)(=O)N2CCOCC2)cc1	92	-3	i
O=S(=O)(c1ccc(Br)s1)N1CCN(c2ccccc2)CC1	97	3	i
CCCN1C(=O)/C(=C/c2ccncc2)SC1=S	94	2	i
Cc1cc(C)nc(NC(=O)/C=C/c2ccccc2Cl)n1	96	-8	+
COc1cccc2sc(=NC(=O)CS(=O)(=O)c3ccc(F)cc3)n(C)c12	97	3	i
CCCCn1c(N)c(N(CCC(C)C)C(=O)c2oc3ccc(OCC)cc3c2C)c(=O)[nH]c1=O	102	-4	i
O=c1cc(-c2ccccc2[N+](=O)[O-])oc2ccccc12	98	-5	+
SMILES	ABCB6 inh 2	Granule exo inh	Myeloid diff 2
CCN(CC(=O)Nc1c(F)cccc1F)C(=O)c1ccc2c(c1)C(=O)N(c1ccccc1C)C2=O	103	10	i
O=C(NCC(c1ccco1)N1CCc2ccccc2C1)c1ccc(Cl)c([N+](=O)[O-])c1 (centres undefined)	96	4	i
CC(C)CNC(=O)C(=O)NNC(=O)C1CCCCC1	102	-1	i
Cc1ccc(C(=O)/C=C/c2ccccc2)o1	103	1	i
N#C/C(=C\c1cc(Cl)ccc1O)C(=O)NC1CCCCC1	104	2	i
CCCNC(=O)c1ccc2c(=O)c(O)c(-c3ccsc3)[nH]c2c1	93	-7	+
Clc1ccccc1-c1cc2nc(NCc3ccco3)ccn2n1	111	10	i
CSc1cccc(NC(=O)c2cnccn2)c1	98	1	i
CC(C)NC(=O)C1(C)CN(S(C)(=O)=O)CC(=O)N1CCc1ccccc1F (centres undefined)	·	2	i
C=CCn1c(Sc2ncc([N+](=O)[O-])s2)n[nH]c1=O	97	58*	?
CSCC[C@H](NC(=O)Cc1ccc(Cl)cc1)C(=O)N1CCC2(CC1)NCCc1[nH]cnc12	94	-2	+
Cc1csc(C(=O)O)c1NC(=O)c1cccc([N+](=O)[O-])c1	102	2	i
CC(=O)Nc1ccc(S(=O)(=O)N(C)C2CCN(C)CC2)cc1	97	1	i
O=C(c1ccc([N+](=O)[O-])s1)N1CCCc2ccccc21	94	14	+
COc1ccc(CC(=O)NCCS(=O)(=O)N2CCN(c3ccccc3OC)CC2)cc1	102	-26	i
O=C(NC1CCCC1)C1c2ccccc2OCC(=O)N1C1CC1 (centres undefined)	99	2	i
C(=C/c1nccc2c1[nH]c1ccccc12)/c1ccc2c(c1)OCO2	175	31	+
COc1cccc(C(=O)OC(C)C(=O)NCC2CCCCC2)c1 (centres undefined)	92	9	i
COc1ccc(CNC(=O)O[C@H]2C[C@@H]3C(=O)N(c4ccccc4)C(=O)[C@@H]3[C@@H]3CN(S(=O)(=O)c4ccc(C)cc4)C[C@]23O)cc1OC	99	0	i
Cc1cc(C)nc(-n2nc(C)cc2NC(=O)CN2CCCC2)n1	94	9	i
O=c1cc(-c2ccccc2F)oc2ccccc12	93	-2	i
Cc1cccc(COCCN2CCN(S(=O)(=O)c3ccccc3)CCC2=O)c1	101	3	+
O=c1c(=NNc2ccccc2Cl)c(=O)c2ccccc12	99	-3	i
COc1ccc(C(C(=O)NC(C)(C)C)N(C(=O)CCC(=O)Nc2cc(C)on2)c2ccc(C)c(C)c2)cc1 (centres undefined)	95	16	i
COc1ccc(Nc2nc(-c3ccccc3)nc3ccccc23)c(OC)c1	91	0	i
SMILES	ABCB6 inh 2	Granule exo inh	Myeloid diff 2
CCc1nnc(NC(=O)Cc2cc(OC)c(OC)c(OC)c2)s1	100	0	i
CCCNC(=O)c1ccccc1NC(=O)c1ccccc1N(C)S(=O)(=O)c1ccc(C)cc1	111	-3	+
CN1CCN(C2=CC3=CC(=C(C#N)C#N)CCC3CC2)CC1 (centres undefined)	158	-2	+
c1ccc(Nc2nc(-c3ccccc3)nc3ccccc23)cc1	101	-17	i
CCOC(=O)[C@@H]1[C@H]2COc3ccccc3[C@@H]2N2C(=O)N(c3cccc(F)c3)C(=O)[C@@]12C	104	-8	i
COc1cc(C(=O)Nc2sc3c(c2C(=O)NCc2ccco2)CCCC3)cc(OC)c1OC	91	55	i
Cc1cc(N2C(=O)CC(Cc3ccc(Cl)cc3)C2=O)no1 (centres undefined)	102	-1	i
CCCCc1c(O)nc(SCC(=O)N2CCCCC2)[nH]c1=O	99	0	i
FC(F)(F)c1nc2nc(Cl)c(Cl)nc2n1CCCN1CCOCC1	101	-4	i
O=C(N/N=C/C(Br)=C/c1ccccc1)c1cc(-c2ccco2)[nH]n1	100	13	+
Cc1ccc(NC(=O)COC(=O)c2ccc(CN3CCCC3=O)cc2)c(Cl)c1	94	-1	i
CC1=NN(c2nc(N)nc(/C(C#N)=C/c3ccc([N+](=O)[O-])o3)n2)C(C)(C)C1	i	83*	?
